# According to the supplement of paper PMC3334620:
# In all, about 33,000 sequences were measured (“E-score (-0.5 to 0.5)”: median about -0.021, highest 2% from about 0.32 on). The entries come from a sample that favours the highest values as a whole.
# Target: T1, Zap1 (UniProt P47043)
# T1 sequence: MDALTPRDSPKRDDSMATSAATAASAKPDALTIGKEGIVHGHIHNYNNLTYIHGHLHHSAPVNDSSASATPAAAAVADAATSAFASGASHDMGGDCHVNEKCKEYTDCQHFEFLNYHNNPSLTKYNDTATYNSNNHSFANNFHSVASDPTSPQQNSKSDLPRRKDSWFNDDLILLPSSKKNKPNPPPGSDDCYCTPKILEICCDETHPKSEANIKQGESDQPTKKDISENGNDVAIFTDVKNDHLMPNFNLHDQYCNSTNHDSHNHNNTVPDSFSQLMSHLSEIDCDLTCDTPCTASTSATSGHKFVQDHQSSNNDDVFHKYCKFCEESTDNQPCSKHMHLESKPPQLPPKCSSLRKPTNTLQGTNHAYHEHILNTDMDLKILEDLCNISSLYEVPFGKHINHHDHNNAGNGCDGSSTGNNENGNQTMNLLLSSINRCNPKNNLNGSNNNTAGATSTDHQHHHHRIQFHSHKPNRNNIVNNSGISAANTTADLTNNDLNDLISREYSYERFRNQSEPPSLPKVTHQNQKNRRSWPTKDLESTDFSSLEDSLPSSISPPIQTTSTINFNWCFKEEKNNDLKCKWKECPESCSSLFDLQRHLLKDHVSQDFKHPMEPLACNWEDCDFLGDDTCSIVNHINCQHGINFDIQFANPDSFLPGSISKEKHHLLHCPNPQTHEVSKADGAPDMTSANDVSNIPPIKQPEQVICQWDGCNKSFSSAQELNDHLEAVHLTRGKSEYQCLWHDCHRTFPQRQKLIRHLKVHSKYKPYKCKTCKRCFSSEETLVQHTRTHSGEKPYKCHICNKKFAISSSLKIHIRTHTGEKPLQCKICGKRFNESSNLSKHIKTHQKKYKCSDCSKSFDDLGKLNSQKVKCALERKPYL
# Test: PBM E-score (8-mer binding enrichment) (E-score (-0.5 to 0.5)); higher = stronger / more preferred TF binding
# Settings: protein concentration: 200 nM; construct: GST-full length
# Description: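 Universal 'all 10-mer' protein binding microarrays (Agilent AMADID 015681) probed with GST-tagged S. cerevisiae TFs (full-length or DBD) made by in vitro transcription/translation (PURExpress), about 100-200 nM. Bound TF was detected with fluorescent anti-GST. Each ungapped 8-mer (which stands for itself and its reverse complement) is scored by the PBM enrichment score (E-score), a modified Wilcoxon-Mann-Whitney statistic from -0.5 to +0.5, computed with the Universal PBM Analysis Suite. Scale: above 0.35 generally sequence-specific binding.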
row,Sequence,PBM E-score
1,GAGTACCA,0.247
2,ACACCCCA,0.0819
3,CGGGGTAC,0.316
4,AAGCACAA,0.154
5,AGTGCCCG,-0.203
6,ACCTTATA,0.339
7,CCCGGTTA,0.25
8,CGCTAGCC,-0.373
9,CCTGTTGC,0.0211
10,AACCAAAA,0.364
11,GCCTTTGA,0.0766
12,GCCTCAAA,0.00889
13,CTCCAGAC,-0.165
14,ATCAACAT,0.00735
15,AGACTGAC,-0.202
16,ACGTACCT,-0.126
17,GCAACCTA,0.106
18,ATGGGGTC,0.284
19,GTGGGTGA,0.0723
20,AATAACCA,0.445
21,AGGCTGTC,-0.202
22,GCGATGGA,0.0884
23,GAGCGTAC,-0.162
24,ACTAAATG,-0.036
25,GACCTCGA,0.277

row,Sequence,PBM E-score
1,CGCGGCAG,-0.049
2,GAATAAGC,-0.182
3,ACCCTTAC,0.29
4,GCTGGTTA,0.329
5,AACCACTC,0.289
6,ACCCCATA,0.373
7,CCCCCTGA,-0.209
8,CACCCACC,0.194
9,ATACACGC,-0.091
10,AGGGGTCG,0.0682
11,AAACGGAA,0.127
12,CACTAGAG,0.0544
13,CAGGGTAC,0.437
14,ATACCCGC,0.314
15,AGGGTTTA,0.315
16,ATCGGTTC,0.0913
17,GAAAGGTA,0.363
18,ATTAACCC,0.334
19,ATGGGGGG,-0.045
20,CAACCGCA,0.106
21,CCACAAAA,0.237
22,AAAACCAT,0.283
23,TGGGTCAA,0.0925
24,ATCCTAAG,-0.00974
25,CCCCGTAA,0.16

row,Sequence,PBM E-score
1,ACGTCTGC,-0.272
2,AGAGACCA,0.121
3,GCGTGACA,-0.136
4,GTGAATTA,0.206
5,GACACACA,0.028
6,GACCCCGA,0.244
7,AGATACCC,0.325
8,CCTATAGC,-0.0148
9,AGGGTCAA,0.416
10,ATAGCAGG,0.0205
11,AGTTATCA,0.186
12,GGTCGCGA,0.32
13,ATCTATCG,-0.167
14,CACTACGC,-0.163
15,AAGGGTCA,0.439
16,ATGTGAAG,-0.00714
17,GGGTCACA,0.398
18,AAACCAAA,0.254
19,GGGGTTAC,0.464
20,ATAAAGCA,-0.0384
21,CAAAACTG,0.0208
22,CAACCGAA,0.199
23,GCGGTTCC,0.217
24,AAACCATA,0.202
25,GCGGTACA,0.13

row,Sequence,PBM E-score
1,ATAACATA,0.146
2,CGGCGCAG,-0.253
3,CCGGTGCG,0.0015
4,AAGTATGT,-0.00136
5,GCCCTGAA,0.0835
6,GGCCAGTA,0.177
7,AAGTGGCC,0.0931
8,CTGGGTCA,0.143
9,CTTCTACA,-0.0296
10,AAGGTTTG,0.176
11,ACGACCCG,0.0256
12,AGCCAAGC,-0.307
13,TCGGGTCA,0.233
14,GGTCACAA,0.393
15,AGCGTACT,-0.127
16,AGTGACCA,0.247
17,ATGAGAGA,-0.0163
18,GAGCACGA,-0.0755
19,AAAAGGTC,0.367
20,GGTACCAC,0.362
21,GAGGTTGC,0.238
22,CAGCAGCA,-0.198
23,AAGGTCAT,0.444
24,AGACAATA,0.0476
25,ATCTTAAC,0.142

row,Sequence,PBM E-score
1,AGGTTAAC,0.405
2,AGGGTTGG,0.333
3,ACATACCT,0.118
4,GAGTAAGC,-0.221
5,AAGCTATT,-0.138
6,CGGCTCGA,-0.172
7,AGCGCCAG,-0.256
8,ACGCGAAG,0.0536
9,CTCCTGTA,-0.0674
10,AAGGAGGA,-0.291
11,CAATAACA,0.0373
12,AGAACCTG,0.0538
13,CGTAACTA,0.0577
14,GCGTTGAC,-0.0667
15,ATCTTATG,-0.00019
16,AACCCGGT,0.249
17,GAAAGCGC,-0.115
18,CGGGTATC,0.252
19,GGGTACAA,0.345
20,GTTAGGAA,0.168
21,CTTACTTC,0.00964
22,CGGAGTTC,0.0089
23,AGCCGCTC,-0.0957
24,TACCCTCA,0.312
25,GCTTCAAC,0.00654

row,Sequence,PBM E-score
1,AAAAAGGT,0.403
2,ACCCTTTC,0.298
3,CACCTTAC,0.148
4,CCTAACCC,0.264
5,GAAGGTAC,0.178
6,CGTATCGA,-0.133
7,CCGGCCTC,-0.0295
8,AAGGGTCG,0.36
9,TAAAGGTA,0.34
10,CATCTTAA,-0.0359
11,CGGGTTTA,0.205
12,TACCACTA,0.179
13,GATTCTTA,0.177
14,AAGGTTAC,0.475
15,GACCTTAA,0.324
16,ACGTCATA,-0.0571
17,CAAGGGCA,-0.182
18,ACCCAGCC,-0.139
19,CGTCTAGC,-0.21
20,ATATGGGG,-0.0334
21,GGTAGCAA,0.0702
22,CGTACCAC,0.0803
23,GGATAACC,0.436
24,CAGGTTGC,0.0972
25,ACCTCGAT,0.245

row,Sequence,PBM E-score
1,ACAGGTTA,0.398
2,CTGTAACA,0.00661
3,GACTCGGA,-0.237
4,TCCCTAGA,-0.0192
5,ACCTATAC,0.249
6,CACCCTAG,0.353
7,AACCCGAT,0.31
8,ACCCTAAA,0.416
9,GAGCTTAA,-0.0983
10,ACACTCAA,0.139
11,AAGGGTAC,0.426
12,ATACCTTA,0.184
13,GCGTACCC,0.106
14,AATCCAAC,-0.0925
15,AGGTACCT,0.443
16,CGTACCTA,-0.117
17,ACATAACG,0.0512
18,CCTCTTGA,0.148
19,CACCTCGG,0.0517
20,CCAGGTTC,-0.159
21,AAGTAACG,0.052
22,AACCCTAC,0.357
23,ATCGTTCA,0.092
24,ATGGTAAT,0.239
25,AAAAGCAG,-0.0944
